From PubChem BioAssay
KDM4E inh: JMJD2E (human) inhibition | JMJD2E catalytic domain, FDH-coupled NADH fluorescence (FDH is formaldehyde dehydrogenase) | AID 2147 | hit rate 1.6% among 230,000 | B2RXH2 | Potency, µM (doses to about 57.1 µM), inactives show top-dose activity change, negative = inhibition, most hits filed as inhibitors; active = well fitted inhibition curve with a large enough effect, not every such curve was filed as active; inconclusive = small, poorly fitted or top-dose-only effect, or another doubt; inactive = no such curve, though single readings can be large or run the other way;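 also: potency is read from the fitted curve at half-maximal effect; 0% = wells with enzyme and -100% = buffer wells without enzyme; nearly all actives have a fitted effect of over 50% in size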
Target sequence (B2RXH2 1-337 limits assumed): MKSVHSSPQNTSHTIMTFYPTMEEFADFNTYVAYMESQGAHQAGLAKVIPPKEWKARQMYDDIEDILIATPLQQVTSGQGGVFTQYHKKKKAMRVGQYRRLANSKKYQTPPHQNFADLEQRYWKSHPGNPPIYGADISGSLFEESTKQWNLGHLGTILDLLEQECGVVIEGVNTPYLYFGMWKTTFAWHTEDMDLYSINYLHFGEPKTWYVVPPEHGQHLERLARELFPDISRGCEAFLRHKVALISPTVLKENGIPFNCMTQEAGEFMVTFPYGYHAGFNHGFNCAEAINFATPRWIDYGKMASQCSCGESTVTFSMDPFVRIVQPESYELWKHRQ
Sfp inh: inhibitors of Bacillus subtilis Sfp phosphopantetheinyl transferase. Potency, µM, for inactives: largest response in the series, negative = inhibition, hits mostly inhibitors. hit rate 3.5% among 310,000. Biochemical Sfp PPTase activity, qHTS. Q9F4F7;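 also: the enzyme is Sfp with the accession as filed and its product quenches rhodamine fluorescence; potency is read from the fitted curve at half-maximal effect; 0% = enzyme reaction without inhibitor and -100% = no enzyme wells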
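Reaction rates are the 30-min fluorescence difference (ex 525, em 598 nm) in wells containing 15 nM Sfp, 5 uM rhodamine-CoA and 12.5 uM BHQ-2-YbbR at pH 7.6 with 10 mM MgCl2.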
Tau fluor cs: counter-screen for tau fibril formation inhibitors | hit rate 0.93% among 280,000 | tau K18 P301L Alexa594 fluorescence, heparin fibrillization | Potency, µM (top dose mostly 57.7 µM), for inactives: at the highest dose activity change, negative = decrease; also: potency is read from the fitted curve at half-maximal effect; nearly all actives have a fitted effect of over 55% in size
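Human tau K18 P301L (15 uM unlabeled, 0.24 uM Alexa 594-labeled) in 100 mM sodium acetate pH 7 with 20 uM heparin, 6 hr at 37 C. ThT 30 uM added, 1 hr ambient; Alexa 594 FP and total fluorescence read at 555/632 nm.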
Tau ThT inhib: blocks human tau fibril formation measured by thioflavin T; Potency, µM (titrated, usually from 57.4 µM), inactives show at the top dose activity, negative = inhibition, actives largely listed as inhibitors; AID 1460; hit rate 2.1% among 270,000; recombinant tau K18 P301L (four-repeat tau fragment), heparin-induced fibrillization, ThT fluorescence; P10636; also: potency is read from the fitted curve at half-maximal effect; nearly all actives have a fitted effect of over 55% in size
Target sequence (P10636 561-689 P618L limits assumed): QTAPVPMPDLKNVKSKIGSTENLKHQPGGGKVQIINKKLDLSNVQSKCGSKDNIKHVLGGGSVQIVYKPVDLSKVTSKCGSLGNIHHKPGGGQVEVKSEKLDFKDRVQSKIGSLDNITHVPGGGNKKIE
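In this qHTS, human K18 P301L tau is incubated with compound and heparin for 6 hr at 37 C, and Thioflavin T fluorescence then reports fibril load.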
Tau FP inhib: tau fibrillization inhibition (FP). AID 1468. Potency, µM (series often up to 57.7 µM), without a hit: at the highest dose activity, negative = inhibition, most hits filed as inhibitors. hit rate 0.39% among 280,000. K18 P301L tau heparin fibrillization, Alexa594 FP, 6 h. P10636; also: potency is read from the fitted curve at half-maximal effect; nearly all actives have a fitted effect of over 55% in size
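Read-out: fluorescence polarization of Alexa 594-labeled tau (0.24 uM), 555 nm excitation, 632 nm emission. Mixtures held 15 uM unlabeled K18 P301L, compound and 20 uM heparin, pH 7 acetate buffer, incubated 6 hr at 37 C.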
Coupling enz: counter-screen for Giardia aldolase inhibitors: coupling enzyme system; coupling enzyme system counterscreen, AmpLite Red fluorescence; activity change, negative = inhibition, % at 58.2 µM, hits read low; hit rate 0.67% among 290,000; in the data active = activity change below about -30%
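First, compound is pin-transferred into glyceraldehyde-3-phosphate coupling-enzyme reagent at 57.5 uM final and held 10 min at RT. Next, substrate, coupling system and AmpLite Red are added. After 20 min RT, fluorescence (525/598 nm) is read.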
* marks the source's active call; other numbers are inactive results; ? = inconclusive; nt = no result given; [ ] = remark or other dose. An excerpt weighted towards active compounds, which were near 5.3% of everything screened. Unless noted, calls follow the shape of the dose curve; as a rule, active = well fitted curve in the direction sought with a large enough effect; inconclusive = small, poorly fitted or top-dose-only effect, or another doubt; inactive = no such curve, though single readings can be large; an effect the other way counts as inactive or inconclusive. Unless noted, % is scaled to controls: 0 for no effect and ±100 for the full control effect.

SMILES	KDM4E inh	Sfp inh	Tau fluor cs	Tau ThT inhib	Tau FP inhib	Coupling enz
CCCC1CC(C)(/C(C)=N\NC(N)=S)OC1=O (centres undefined)	-3%	-26%	-1%	2%	-9%	3
Cc1ccc(Nc2c(-c3ccccn3)nc3cc(C)ccn23)cc1	0%	1%	-26%	?	9%	0
COc1cc(OC)cc(-c2nnc3n2N=C(c2ccc(OC)c(OC)c2)CS3)c1	nt	9%	nt	nt	nt	0
COC/C=C/C1=CC2=CC(=O)C(C)(OC(=O)c3ccc(Cl)nc3)C(=O)C2=CO1 (centres undefined)	-19%	-13%	-16%	?	0%	2
Cc1ccc2[nH]c(-c3ccc(F)cc3F)cc(=O)c2c1	nt	?	-5%[81.3 µM]	-7%[81.4 µM]	8%[81.3 µM]	-4
N#C/C(=C\c1ccco1)C(=O)NCc1ccccc1	0%	10%	8%	17%	1%	1
Cc1ccc(N=Nc2c(N)[nH]n3c(=O)cc(-c4ccccc4)nc23)cc1	8%	7%	?	3.2µM*	2%	2
COc1ccc(Br)cc1CNC(=O)c1cnc2sc(N3CCC(C)CC3)nn2c1=O	nt	nt	-11%	-15%	10%	nt
O=C(O)c1cc(-c2ccc(/C=C3\NC(=O)N(c4ccc(Cl)cc4)C3=O)o2)ccc1Cl	?	50µM*	-20%	?	4%	0
Cc1ccc(C)c(NC(=O)Cn2c(=O)n(CCCS(=O)(=O)C3CCCCC3)c(=O)c3ccccc32)c1	nt	nt	-7%	?	-9%	nt
CCOc1ccc(C(=O)NCCSc2c(C)[nH]c3ccccc23)cc1OCC	nt	nt	14µM*[quencher]	?	?	nt
O=C(Cc1ccc(F)cc1)N/N=C/c1ccc(-c2ccc(Cl)c(C(=O)O)c2)o1	?	28µM*	3%	-1%	6%	16
c1ccc(-c2nc(-c3cccs3)[nH]c2-c2ccccc2)cc1	?	18%	?	7%	0%	0
Cc1cc(Cl)ccc1OCCCC(=O)N/N=C/c1cccc([N+](=O)[O-])c1	4%	-6%	-2%	0%	3%	-36*
CC(=O)Nc1ccc(S(=O)(=O)NC2(C(F)(F)F)C(=O)Nc3c2c(=O)[nH]c(=O)n3-c2cccc(Cl)c2)cc1 (centres undefined)	nt	nt	-15%	-4%	-19%	nt
CCc1nnc(N2C(=N)SCC2=O)s1	-15%	50µM*	-12%	-15%	4%	-6
N#Cc1ccc2c(c1)C[C@]1(c3ccsc3)OC3=C(C(=O)OC4(CCCCC4)C3)C2O1	nt	3%	nt	nt	nt	1
COc1cccc2cc(-c3ccnc(=S)[nH]3)oc12	-6%	5%	-19%	28µM*	?	2
C=CCNCCCCOc1cccc(Br)c1	?	45µM*	12%	11%	-2%	-3
CCc1ccc(NC(=O)CSc2ccc(-c3sc(-c4ccccc4)nc3C)nn2)cc1	nt	nt	-23%	?	-14%	nt
CN(C)c1ccc(C(=S)N2CCN(c3ccccc3)CC2)cc1	4%	11%	?	?	17%	-1
CCCNc1c(F)c(F)c2c(C)c3ccccc3nc2c1F	-4%	0%	-23%	14µM*	6%	-16
Cc1cccc(Cn2cc(C(=O)Nc3ccc(F)c(C(F)(F)F)c3)ccc2=O)c1	nt	nt	?	20%	25µM*	nt
CC(C(=O)N(C)C1CCS(=O)(=O)C1)N1C(=O)/C(=C/c2ccc(F)cc2)SC1=S (centres undefined)	nt	50µM*	nt	nt	nt	nt
CN(C)c1ccc(CN(CC2CCCO2)C(=O)COc2ccc(Cl)cc2)cc1 (centres undefined)	nt	nt	-17%	-11%	5%	nt
COc1cc(/C=C/C(=O)N2CCN(C(=O)/C=C/c3cc(OC)c(OC)c(OC)c3)CC2)cc(OC)c1OC	nt	18%	nt	nt	nt	-1
CC(OC(=O)c1ccncc1)C(=O)Nc1cccc([N+](=O)[O-])c1 (centres undefined)	-14%	0%	-11%	-9%	-7%	3
Cc1cc(O)c(C(C)C)cc1N=C1CSC(=O)N1	-2%	56µM*	?	?	-8%	-21
